Inconclusive results are not listed. Active and inactive are the calls of the source. Calls follow the shape of the dose curve; as a rule, active = well fitted cell-killing curve with a large enough effect; inconclusive = small, poorly fitted or top-dose-only effect, or effect the other way; inactive = no such curve, though single readings can be large or run the other way.

The nature of test [1]: Viability qHTS for spleen associated tyrosine kinase inhibitor (SYKi) naive MV4-11 cells (AID 1963823). Also: nearly all actives have a fitted effect of over 40% in size. In a few lines: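 CellTiter-Glo luminescence, 10 min room-temperature incubation, gave viability. Cells: naive MV4-11 (500/well), treated 72 hr at 37 C, 5% CO2.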
On the technique in general: In qHTS, concentration-response curves come from the screen itself.

Test [2] can be described thus: Viability qHTS for spleen associated tyrosine kinase inhibitor (SYKi) drug resistant MV4-11 cells (AID 1963824). Also: nearly all actives have a fitted effect of over 35% in size. In a few lines:
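SYK-inhibitor-resistant MV4-11 AML cells were seeded at 500 per well onto compound and cultured 72 hours (37 °C, 5% CO2). CellTiter-Glo was then added, and after 10 min at room temperature, luminescence gave viability.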
Potency is read from the fitted curve at half-maximal effect.

Take `O=C(OCC(O)CO[C@@H]1O[C@H](C(=O)O)[C@@H](O)[C@H](O)[C@H]1O)c1ccccc1` (stereo not given in full): the Potency result in test [1] and in test [2] was “inactive” throughout.
For the compound `CC1(C)C[C@@H]2[C@H](C1)[C@@]1(C)C[C@]13C(O)OC[C@]3(O)[C@H]2O` (stereo not given in full), the Potency entry in test [1] and in test [2] was “inactive” each time.
On to `COc1ccc(O[C@@H]2O[C@H](CO)[C@@H](O)[C@H](O)[C@H]2O)cc1OC`, for which the Potency entry in test [1] and in test [2] was “inactive” in each case.
In the case of `C[C@H]1CC(=O)Nc2cccc(-c3cnn(C(C)(C)C)c3)c2N1`, the Potency result in test [1] and in test [2] was “inactive” in each case.
Consider `CC(=O)NCCc1c[nH]c2ccc(O)cc12`, for which the Potency entry in test [1] and in test [2] was “inactive” each time.
`C=C1CCC2[C@](C)(CCC[C@@]2(C)C=O)[C@H]1CC/C(C)=C/CO` (stereo not given in full): the Potency in test [1] and in test [2] was 20.6 µM (active) throughout.
Turning to `CC(C)C(N)C(=O)OCCOCn1cnc2c(=O)[nH]c(N)nc21` (stereo not given), the Potency entry in test [1] and in test [2] was “inactive” in each case.
As to `COc1c2c(c(C)c3c1C(=O)OC3)O[C@@]1(C)CCC3(C(C)(C)O)OC(=O)CC[C@]3(C)[C@H]1C2` (stereo not given in full), the Potency result in test [1] and in test [2] was “inactive” each time.
Regarding `CC(CCC1(O)OC2CC3C4CCC5CC(O[C@@H]6O[C@H](CO)[C@@H](O)[C@H](O)[C@H]6O[C@@H]6O[C@@H](C)[C@H](O)[C@@H](O)[C@H]6O)C(O)CC5(C)C4CCC3(C)C2C1C)CO[C@@H]1O[C@H](CO)[C@@H](O)[C@H](O)[C@H]1O` (stereo not given in full), in test [1], the viability (% of control) is 87.7% [at 9.25 µM] (inactive). Also, in test [2], the viability, % of control was 109% [at 9.25 µM] (inactive).
In the case of `CC[C@H]1OC(=O)C[C@@H](O)[C@H](C)[C@@H](O[C@@H]2O[C@H](C)[C@@H](O)[C@H](N(C)C)[C@H]2O)[C@@H](CCN2C[C@H](C)C[C@H](C)C2)C[C@@H](C)C(=O)/C=C/C(C)=C/[C@@H]1CO[C@@H]1O[C@H](C)[C@@H](O)[C@@H](OC)[C@H]1OC`, the Potency entry in test [1] and in test [2] was “inactive” in each case.

The record behind these values is PubChem BioAssay (NCATS).
